Hits are enriched below; roughly 19% of the tested compounds scored in any of these assays.
KB-3-1 cytotox = kills parental KB-3-1 adenocarcinoma cells; KB-3-1 viability, CellTiter-Glo ATP luminescence, 72 h; Potency, µM (titrated, usually from 46.1 µM), most hits filed as cytotoxic; hit rate 1.4% among 400,000; AID 1347075; further: nearly all actives have a fitted effect of over 60% in size
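KB-3-1 cells, DMEM (no phenol red) + 10% FBS; compound by pin transfer, 72 h, 37 °C. Readout: CellTiter-Glo luminescence after 10 min. Data normalized, curve-fitted.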
DT40 TDP1 no CPT = qHTS for Inhibitors of human tyrosyl-DNA phosphodiesterase 1 (TDP1): qHTS in cells in absence of CPT | Potency, µM (highest dose often 46.2 µM), usual class: inhibitors | hit rate 15% among 420,000 | DT40 Tdp1-/- hTDP1 cells, no CPT, ATP luminescence, 48 h; further: nearly all actives have a fitted effect of over 55% in size
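Stably hTDP1-transfected Tdp1-null chicken DT40 cells were treated with library compounds minus camptothecin and grown for at least 48 hr at 37 °C, after which cellular ATP was quantified by luminescence.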
DT40 TDP1 CPT = growth inhibition of DT40 Tdp1-/-;hTDP1 cells with camptothecin (screen for TDP1 inhibitors) | chicken DT40 Tdp1-/-;hTDP1 cells + 20 nM CPT, ATP luminescence, 48 h | Potency, µM (top dose mostly 46.2 µM), most hits filed as inhibitors | hit rate 12% among 420,000; further: nearly all actives have a fitted effect of over 55% in size
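Chicken DT40 Tdp1-/- cells complemented with human TDP1, 400 cells/well, exposed to compounds plus 20 nM camptothecin for at least 48 h at 37 C; viability read as ATP content by CellTiter-Glo luminescence.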
HT1080-NT tox = kills 2HG-producing HT-1080-NT fibrosarcoma cells. HT-1080-NT fibrosarcoma viability, CellTiter-Glo ATP luminescence, 48 h. Potency, µM (top dose mostly 46.1 µM), hits mostly cytotoxic. hit rate 1.6% among 360,000. AID 686970;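 further: NT is the 2HG producing partner of a matched IDH1 knockdown line; nearly all actives have a fitted effect of over 55% in size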
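A 48-hour cytotoxicity screen used HT-1080-NT cells plated 2 hours before compound delivery. ATP-based CellTiter-Glo luminescence measured viability, normalized to DMSO and no-cell controls.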
KB-V1 MDR tox = KB-V1 MDR subline cytotoxicity. KB-V1 MDR cells viability, CellTiter-Glo, 72 h. Potency, µM (top dose mostly 46.1 µM), most hits filed as cytotoxic. hit rate 3.4% among 400,000; further: nearly all actives have a fitted effect of over 60% in size
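Cytotoxicity via CellTiter-Glo luminescence after 72 h compound exposure at 37 degrees C. Cells: drug-selected KB-V1 line, DMEM phenol-red free plus 10% FBS. Compounds tested at multiple concentrations; normalized data fitted to concentration-effect curves.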
HT1080 IDH1KD tx = HT-1080 IDH1 knockdown cell toxicity (counter line); hit rate 2% among 360,000; Potency, µM (titrated, usually from 46.1 µM), actives largely listed as cytotoxic; HT-1080 IDH1 knockdown viability, ATP luminescence, 48 h
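% activity derives from luminescence (CellTiter-Glo), normalised to DMSO and no-cell wells. HT-1080-IDH1KD cells, 750/well, had 48 h compound exposure at 37 °C.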
Large screens that a line does not name were inactive. The call rests on the fitted dose curve; in most records, active means well fitted curve in the direction sought with a large enough effect; inconclusive means small, poorly fitted or top-dose-only effect, or another doubt; inactive means no such curve, though single readings can be large; an effect the other way counts as inactive or inconclusive.

COc1cc(/C=C/c2ccc3cccc(O)c3n2)cc(OC)c1OC	KB-3-1 cytotox inconclusive, DT40 TDP1 no CPT inconclusive, DT40 TDP1 CPT inconclusive, HT1080-NT tox 8.2µM, KB-V1 MDR tox inconclusive, HT1080 IDH1KD tx 6.5µM
Cc1nc(SCC(=O)NCC2CCCO2)c2cc(-c3ccccc3)sc2n1 (centres undefined)	KB-3-1 cytotox inconclusive, DT40 TDP1 no CPT inconclusive, DT40 TDP1 CPT inconclusive, HT1080-NT tox inconclusive, KB-V1 MDR tox inconclusive
COc1cc(/C=C/c2ccc3cccc(O)c3n2)cc(Cl)c1OC	KB-3-1 cytotox inconclusive, DT40 TDP1 no CPT 4.1µM, DT40 TDP1 CPT 4.1µM, HT1080-NT tox inconclusive, KB-V1 MDR tox inconclusive, HT1080 IDH1KD tx inconclusive
COc1ccc(/C=N/NS(=O)(=O)c2ccccc2)cc1OC	DT40 TDP1 no CPT 23.1µM, DT40 TDP1 CPT 20.6µM
COc1ccc(NS(=O)(=O)c2cc3[nH]c(=O)c(=O)[nH]c3cc2C)cc1Cl	none (no result: HT1080-NT tox, HT1080 IDH1KD tx)
COc1ccccc1NC(=O)C(Cc1ccccc1)NS(=O)(=O)c1cccc2nsnc12 (centres undefined)	DT40 TDP1 no CPT inconclusive, DT40 TDP1 CPT inconclusive (no result: HT1080-NT tox, HT1080 IDH1KD tx)
Cc1nc2c(OCc3cccc(Cl)c3)cccn2c1N(C)Cc1cccs1	KB-3-1 cytotox inconclusive, DT40 TDP1 no CPT 16µM, DT40 TDP1 CPT 21µM, HT1080-NT tox inconclusive, KB-V1 MDR tox 18µM, HT1080 IDH1KD tx inconclusive
O=C(CSc1nc(-c2ccco2)nc2cc(=O)[nH]n12)Nc1ccccc1F	none (no result: HT1080-NT tox, HT1080 IDH1KD tx)
OCC1OC(c2ccc(OCc3ccccc3)cc2OCc2ccccc2)C(O)C1O (centres undefined)	DT40 TDP1 no CPT 9.2µM, DT40 TDP1 CPT 10.3µM
C[C@]12c3[nH]c4cc(-c5ccco5)ccc4c3CCN1C(=O)[C@@H](CC(=O)NCCN1CCOCC1)C[C@@H]2C(=O)N1CCCCC1	DT40 TDP1 no CPT inconclusive
CC(=O)N1CCN(S(=O)(=O)c2cccc(C(=O)OCN3C(=O)c4ccccc4C3=O)c2)CC1	HT1080-NT tox inconclusive
CCOCCCNC(=O)CN1C(=O)/C(=C/c2ccccc2)Sc2ccccc21	DT40 TDP1 no CPT inconclusive, DT40 TDP1 CPT inconclusive, KB-V1 MDR tox 14.6µM
CCOc1ccc(C(=O)Nc2ccc(C(=O)N3CCOCC3)cc2)c(OCC)c1	DT40 TDP1 no CPT 13µM, DT40 TDP1 CPT inconclusive, KB-V1 MDR tox inconclusive
Cc1cc(C(=O)N2CCN(S(=O)(=O)c3ccccc3F)CC2)c(C)o1	DT40 TDP1 no CPT inconclusive, DT40 TDP1 CPT inconclusive
COc1ccccc1CCC(=O)Nc1ccc(S(=O)(=O)Nc2nccs2)cc1	none
Cc1cc(C)cc(N(CC(=O)NC2CCC(C)CC2)S(=O)(=O)c2c(C)noc2C)c1 (centres undefined)	DT40 TDP1 no CPT inconclusive, DT40 TDP1 CPT 20.6µM
Nc1ccn([C@@H]2O[C@H](C(=O)N(CCC3=CCCCC3)CC3CC3)[C@@H](O)[C@H]2O)c(=O)n1	DT40 TDP1 CPT inconclusive, KB-V1 MDR tox inconclusive
COc1ccc(CCN(C)C(=O)c2cc(-c3ccccc3)nc3ccccc23)cc1OC	DT40 TDP1 no CPT 23µM, DT40 TDP1 CPT inconclusive
O=c1c2ccccc2nc(/C=C/c2cccc(Br)c2)n1CCCO	DT40 TDP1 no CPT 13µM, DT40 TDP1 CPT inconclusive, HT1080-NT tox inconclusive, HT1080 IDH1KD tx inconclusive
Cc1ccc(C(=O)CSc2nnc3n2CCCCC3)s1	none
COc1ccccc1-c1cc(-c2ccccc2)nc(SC(C(N)=O)c2ccccc2)c1C#N (centres undefined)	DT40 TDP1 no CPT 23µM, DT40 TDP1 CPT inconclusive, HT1080-NT tox inconclusive, KB-V1 MDR tox inconclusive, HT1080 IDH1KD tx inconclusive
Cc1ccc(C)c2c(C)ccnc12	none (no result: HT1080-NT tox, HT1080 IDH1KD tx)

High-throughput results from PubChem.
